9 compounds from PubChem BioAssay (NCI) can be followed below.

Assay [1] is described as follows: NCI Yeast Anticancer Drug Screen. Data for the rad50 strain (AID 155).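 Also: 0% = growth of vehicle-only cultures of the same strain.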 To be noted: S. cerevisiae rad50 strain growth inhibition, stronger effect = higher value. The method, boiled down:
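Growth of the mutant yeast was measured after compound exposure and referenced to vehicle-treated cultures.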

The nature of assay [2]: NCI Yeast Anticancer Drug Screen. Data for the mec2-1 strain (AID 157). The note with it: S. cerevisiae mec2-1 strain, stronger effect = higher value. The method in brief: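 Readout is yeast growth inhibition, normalised to vehicle-treated controls, in the mec2-1 strain exposed to compound.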
Assay [3] can be described thus: NCI Yeast Anticancer Drug Screen. Data for the sgs1 mgt1 strain (AID 161).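 Also: 0% = growth of cultures given vehicle only.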 To be noted: S. cerevisiae sgs1 mgt1 strain, stronger effect = higher value. The method in brief:
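This yeast growth screen uses a strain with defined DNA-repair lesions; compound-treated growth is compared with vehicle-treated growth.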

Assay [4] in a line: NCI Yeast Anticancer Drug Screen. Data for the cln2 rad14 strain (AID 165).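 Also: 0% = growth equal to vehicle treated cultures.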 The note with it: S. cerevisiae cln2 rad14 strain, stronger effect = higher value. The method in brief: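 Relative to vehicle controls, growth inhibition of compound-treated cln2 rad14 yeast was recorded.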
Assay [5] can be described thus: NCI Yeast Anticancer Drug Screen. Data for the bub3 strain (AID 167). To be noted: S. cerevisiae bub3 mutant strain, stronger effect = higher value. The method in brief:
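Whole-cell yeast assay. The mutant strain was incubated with compounds, and growth inhibition was determined by comparison with vehicle-treated cells.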

Assay [6] can be described thus: NCI Yeast Anticancer Drug Screen. Data for the mlh1 rad18 strain (AID 175). To be noted: S. cerevisiae mlh1 rad18 strain growth inhibition, stronger effect = higher value. The method, boiled down: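 Test agents were incubated with a yeast strain of defined genotype (DNA damage repair defect). Inhibition of growth was derived by comparison with vehicle-exposed cultures.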
Setting [7] is: at 5.0 µM (retest, dose inferred, filed as 0.5).
The mark [8] stands for this setting: at 50.0 µM (retest, dose inferred, filed as 5.0).

“And” between values parts separate entries of the source, which are not always exact repeats. Equal entries are not always repeated. About 79,000 compounds went through this panel and 15% of them were active in at least one assay; those are over-represented in the sample as a whole. Where a structure was tested more than once in an assay, its records may differ in their call. The source made the active and inactive calls. Rule as the data show it: active = growth inhibition above about 70%; inactive = the rest.

As to `[Cl][Hg][CH2]CC1CC=CCC1` (configuration not stated), the growth inhibition in assay [1] (setting [7]) is 99% (active); in assay [1] (setting [8]) it was 99% (active); in assay [1] (at 50.0 µM), 99.2% (active); in assay [2] (setting [7]) it was 100% (active); in assay [2] (setting [8]) it was 100% (active); in assay [2] (at 50.0 µM), 99.5% (active). Further, the growth inhibition in assay [3] (setting [7]) was 100% (active); in assay [3] (setting [8]), 99% (active); in assay [3] (at 50.0 µM), 99.6% (active); in assay [4] (setting [7]), 100% (active); in assay [4] (setting [8]), 99% (active); in assay [4] (at 50.0 µM) it was 99.5% (active). Further, the growth inhibition is 99% (active) in assay [5] (setting [7]); 99% (active) in assay [5] (setting [8]); 99.6% (active) in assay [5] (at 50.0 µM); 100% (active) in assay [6] (setting [7]); 100% (active) in assay [6] (setting [8]); 99.5% (active) in assay [6] (at 50.0 µM).

For `CC(Cl)CN(C)C` (configuration not stated), the growth inhibition in assay [1] (setting [7]) was 24% (inactive); in assay [1] (setting [8]), 74% (active); in assay [1] (at 50.0 µM), 75.3% (active) and 30.4% (inactive); in assay [2] (setting [7]), -5% (inactive); in assay [2] (setting [8]) it was 13% (inactive); in assay [2] (at 50.0 µM), 1.1% (inactive) and -17.4% (inactive). The growth inhibition is 25% (inactive) in assay [3] (setting [7]); 57% (inactive) in assay [3] (setting [8]); 54.5% (inactive) and 33.9% (inactive) in assay [3] (at 50.0 µM); -1% (inactive) in assay [4] (setting [7]); 3% (inactive) in assay [4] (setting [8]); -55.5% (inactive) and 7.95% (inactive) in assay [4] (at 50.0 µM). For the same compound, the growth inhibition in assay [5] (setting [7]) was -8% (inactive); in assay [5] (setting [8]), -10% (inactive); in assay [5] (at 50.0 µM) it was -20.4% (inactive) and -16.6% (inactive); in assay [6] (setting [7]), 11% (inactive); in assay [6] (setting [8]), 37% (inactive); in assay [6] (at 50.0 µM), 57% (inactive) and 18.3% (inactive).

`CCCCS.[Hg]`: the growth inhibition in assay [1] (setting [7]) was 99% (active); in assay [1] (setting [8]), 94% (active); in assay [1] (at 50.0 µM) it was 98.9% (active); in assay [2] (setting [7]), 99% (active); in assay [2] (setting [8]) it was 96% (active); in assay [2] (at 50.0 µM), 99% (active). The growth inhibition in assay [3] (setting [7]) was 99% (active); in assay [3] (setting [8]), 94% (active); in assay [3] (at 50.0 µM), 99.1% (active); in assay [4] (setting [7]) it was 97% (active); in assay [4] (setting [8]), 93% (active); in assay [4] (at 50.0 µM), 98.7% (active). In addition, the growth inhibition in assay [5] (setting [7]) is 99% (active); in assay [5] (setting [8]) it was 93% (active); in assay [5] (at 50.0 µM) it was 98.8% (active); in assay [6] (setting [7]), 99% (active); in assay [6] (setting [8]), 94% (active); in assay [6] (at 50.0 µM), 99.2% (active).

With `Cl[C](Cl)(Cl)[Hg][c]1ccccc1`, the growth inhibition is 99% (active) in assay [1] (setting [7]); 99% (active) in assay [1] (setting [8]); 88% (active) in assay [1] (at 50.0 µM); 100% (active) in assay [2] (setting [7]); 99% (active) in assay [2] (setting [8]); 93.8% (active) in assay [2] (at 50.0 µM). Further, the growth inhibition in assay [3] (setting [7]) was 100% (active); in assay [3] (setting [8]), 99% (active); in assay [3] (at 50.0 µM) it was 92.7% (active); in assay [4] (setting [7]), 99% (active); in assay [4] (setting [8]), 99% (active); in assay [4] (at 50.0 µM) it was 91.7% (active). The growth inhibition in assay [5] (setting [7]) is 99% (active); in assay [5] (setting [8]) it was 99% (active); in assay [5] (at 50.0 µM) it was 91.8% (active); in assay [6] (setting [7]), 99% (active); in assay [6] (setting [8]), 99% (active); in assay [6] (at 50.0 µM), 91.5% (active).

For the compound `CC[C@@]1(O)C[C@H](OC2CC(N)C(O)C(C)O2)c2c(O)c3c(c(O)c2[C@H]1C(=O)OC)C(=O)c1cccc(O)c1C3=O` (some centres not stated), the growth inhibition is 63% (inactive) in assay [1] (setting [7]); 99% (active) in assay [1] (setting [8]); 78.1% (active) in assay [1] (at 50.0 µM); 27% (inactive) in assay [2] (setting [7]); 99% (active) in assay [2] (setting [8]); 87.5% (active) in assay [2] (at 50.0 µM). Further, the growth inhibition in assay [3] (setting [7]) is 48% (inactive); in assay [3] (setting [8]) it was 99% (active); in assay [3] (at 50.0 µM), 80.2% (active); in assay [4] (setting [7]), 39% (inactive); in assay [4] (setting [8]) it was 99% (active); in assay [4] (at 50.0 µM), 67.3% (inactive). Moreover, the growth inhibition is 52% (inactive) in assay [5] (setting [7]); 99% (active) in assay [5] (setting [8]); 76.7% (active) in assay [5] (at 50.0 µM); 50% (inactive) in assay [6] (setting [7]); 98% (active) in assay [6] (setting [8]); 80.2% (active) in assay [6] (at 50.0 µM).

`COc1cc(/C=C/c2ccc(OC)c(OC)c2)cc(OC)c1`: the growth inhibition in assay [1] (setting [7]) was -6% (inactive); in assay [1] (setting [8]), 10% (inactive); in assay [1] (at 50.0 µM), 26.1% (inactive); in assay [2] (setting [7]) it was -2% (inactive); in assay [2] (setting [8]) it was 26% (inactive); in assay [2] (at 50.0 µM), 15.1% (inactive). Also, the growth inhibition was -3% (inactive) in assay [3] (setting [7]); 68% (inactive) in assay [3] (setting [8]); 79% (active) in assay [3] (at 50.0 µM); -4% (inactive) in assay [4] (setting [7]); 16% (inactive) in assay [4] (setting [8]); 47.6% (inactive) in assay [4] (at 50.0 µM). Also, the growth inhibition in assay [5] (setting [7]) was 1% (inactive); in assay [5] (setting [8]), 69% (inactive); in assay [5] (at 50.0 µM), 66.9% (inactive); in assay [6] (setting [7]), -3% (inactive); in assay [6] (setting [8]), 12% (inactive); in assay [6] (at 50.0 µM) it was 59.5% (inactive).

In the case of `CC(=O)C1C2c3ccccc3C(c3ccccc32)C1C` (configuration not stated), the growth inhibition was 3% (inactive) in assay [1] (setting [7]); 55% (inactive) in assay [1] (setting [8]); 77.6% (active) in assay [1] (at 50.0 µM); -7% (inactive) in assay [2] (setting [7]); 52% (inactive) in assay [2] (setting [8]); 10.4% (inactive) in assay [2] (at 50.0 µM). Moreover, the growth inhibition in assay [3] (setting [7]) was -2% (inactive); in assay [3] (setting [8]), 62% (inactive); in assay [3] (at 50.0 µM), 65% (inactive); in assay [4] (setting [7]), -85% (inactive); in assay [4] (setting [8]), 63% (inactive); in assay [4] (at 50.0 µM) it was 30.5% (inactive). For the same compound, the growth inhibition in assay [5] (setting [7]) was -9% (inactive); in assay [5] (setting [8]), 71% (active); in assay [5] (at 50.0 µM), 45.1% (inactive); in assay [6] (setting [7]), -1% (inactive); in assay [6] (setting [8]), 53% (inactive); in assay [6] (at 50.0 µM), 69.5% (inactive).

Regarding `Cc1cccc(C)c1NC(=O)/C(CC(=O)CC(c1ccccc1)c1c(O)c2ccccc2oc1=O)=N/O` (configuration not stated), the growth inhibition in assay [1] (setting [7]) was 26% (inactive); in assay [1] (setting [8]) it was 60% (inactive); in assay [1] (at 50.0 µM), 1.1% (inactive); in assay [2] (setting [7]), 20% (inactive); in assay [2] (setting [8]) it was 34% (inactive); in assay [2] (at 50.0 µM), -5.8% (inactive). Also, the growth inhibition was 13% (inactive) in assay [3] (setting [7]); 55% (inactive) in assay [3] (setting [8]); -1.5% (inactive) in assay [3] (at 50.0 µM); 28% (inactive) in assay [4] (setting [7]); 45% (inactive) in assay [4] (setting [8]); -10.4% (inactive) in assay [4] (at 50.0 µM). Further, the growth inhibition is 35% (inactive) in assay [5] (setting [7]); 50% (inactive) in assay [5] (setting [8]); 4.85% (inactive) in assay [5] (at 50.0 µM); 25% (inactive) in assay [6] (setting [7]); 43% (inactive) in assay [6] (setting [8]); 2.1% (inactive) in assay [6] (at 50.0 µM).

Turning to `[Cl][Hg][Cl].c1cnccn1`, the growth inhibition in assay [1] (setting [7]) is 39% (inactive); in assay [1] (setting [8]), 97% (active); in assay [1] (at 50.0 µM) it was 92.2% (active); in assay [2] (setting [7]), 40% (inactive); in assay [2] (setting [8]) it was 98% (active); in assay [2] (at 50.0 µM) it was 93.8% (active). The growth inhibition is 99% (active) in assay [3] (setting [7]); 99% (active) in assay [3] (setting [8]); 94.3% (active) in assay [3] (at 50.0 µM); 80% (active) in assay [4] (setting [7]); 97% (active) in assay [4] (setting [8]); 93.2% (active) in assay [4] (at 50.0 µM). For the same compound, the growth inhibition in assay [5] (setting [7]) was 99% (active); in assay [5] (setting [8]), 99% (active); in assay [5] (at 50.0 µM) it was 93.2% (active); in assay [6] (setting [7]), 32% (inactive); in assay [6] (setting [8]) it was 99% (active); in assay [6] (at 50.0 µM), 93% (active).
